According to PubChem BioAssay AID1159580 (chemical genetic matrix, 2015):
The whole screen tested about 5,500 compounds, of which about 2,000 (36%) were called active. Another 18% or so got no clear call; they are omitted. No stated cut-off is given here; in the data, active means normalized growth mostly below about 0.91 (no sharp cut-off); inconclusive means no clear call, values can overlap the other calls; inactive means mostly above about 0.92. The list shows a part of the results.

Assay: chemical genetic growth profiling, strain panel (AID 1159580);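 further: tested at 20 µM; growth read once vehicle control cultures reached saturation at 30 °C; 1 = growth at the plate median or of vehicle wells; lower values mean less growth of the strain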
Details: growth OD

Measured: normalized growth

Cc1cc(C)cc(OCC2CNC(=O)O2)c1 (configuration not stated)
inactive: S. cerevisiae deletion strains, locus YJR075W, strain HOC1, active compounds read low 1.01 | S. cerevisiae deletion strains, locus YKL009W, strain mrt4, active compounds read low 1.02 | S. cerevisiae deletion strains, locus YKL068W, active compounds read low 1.02 | S. cerevisiae deletion strains, locus YKL085W, strain MDH1 (second series), active compounds read low 1.01 | S. cerevisiae deletion strains, locus YKL085W, strain MDH1, active compounds read low 1.01 | S. cerevisiae deletion strains, locus YKL160W, strain elf1, active compounds read low 0.973 | S. cerevisiae deletion strains, locus YKL190W, strain CNB1, active compounds read low 1.01 | S. cerevisiae deletion strains, locus YKR001C, strain vps1, active compounds read low 1.01 | S. cerevisiae deletion strains, locus YKR026C, strain gcn3, active compounds read low 0.978 | S. cerevisiae deletion strains, locus YKR091W, strain srl3, active compounds read low 0.985 | S. cerevisiae deletion strains, locus YLL001W, strain dnm1, active compounds read low 0.976 | S. cerevisiae deletion strains, locus YLL026W, active compounds read low 0.988 | S. cerevisiae deletion strains, locus YLL041C, strain sdh2, active compounds read low 0.972 | S. cerevisiae deletion strains, locus YLR027C, strain aat2, active compounds read low 0.985 | S. cerevisiae deletion strains, locus YLR039C, strain RIC1, active compounds read low 1.04 | S. cerevisiae deletion strains, locus YLR058C, strain SHM2, active compounds read low 1.01 | S. cerevisiae deletion strains, locus YLR102C, strain apc9, active compounds read low 1.02 | S. cerevisiae deletion strains, locus YLR113W, strain HOG1, active compounds read low 1.03 | S. cerevisiae deletion strains, locus YLR221C, strain rsa3, active compounds read low 0.966 | S. cerevisiae deletion strains, locus YLR258W, strain gsy2, active compounds read low 0.981 | S. cerevisiae deletion strains, locus YLR262C, strain YPT6 (second series), active compounds read low 0.962 | S. cerevisiae deletion strains, locus YLR262C, strain YPT6, active compounds read low 1.07 | S. cerevisiae deletion strains, locus YLR268W, strain sec22, active compounds read low 1.01 | S. cerevisiae deletion strains, locus YLR320W, strain mms22, active compounds read low 0.978 | S. cerevisiae deletion strains, locus YLR330W, strain CHS5, active compounds read low 1.01 | S. cerevisiae deletion strains, locus YLR342W, strain FKS1 (second series), active compounds read low 1.02 | S. cerevisiae deletion strains, locus YLR342W, strain FKS1, active compounds read low 0.982 | S. cerevisiae deletion strains, locus YLR357W, strain rsc2, active compounds read low 1.01 | S. cerevisiae deletion strains, locus YLR370C, strain arc18, active compounds read low 0.963 | S. cerevisiae deletion strains, locus YLR371W, strain rom2, active compounds read low 1.02 | S. cerevisiae deletion strains, locus YLR384C, strain iki3, active compounds read low 0.973 | S. cerevisiae deletion strains, locus YLR418C, strain cdc73, active compounds read low 1.02 | S. cerevisiae deletion strains, locus YML016C, strain PPZ1, active compounds read low 1.01 | S. cerevisiae deletion strains, locus YML032C, strain rad52, active compounds read low 1.02 | S. cerevisiae deletion strains, locus YML120C, strain ndi1, active compounds read low 0.984 | S. cerevisiae deletion strains, locus YML124C, strain tub3, active compounds read low 1 | S. cerevisiae deletion strains, locus YMR058W, strain fet3, active compounds read low 0.95 | S. cerevisiae deletion strains, locus YMR078C, strain ctf18, active compounds read low 1.02 | S. cerevisiae deletion strains, locus YMR125W, strain sto1, active compounds read low 0.979 | S. cerevisiae deletion strains, locus YMR129W, active compounds read low 0.984 | S. cerevisiae deletion strains, locus YMR205C, strain PFK2, active compounds read low 0.97 | S. cerevisiae deletion strains, locus YMR223W, strain ubp8, active compounds read low 1.02 | S. cerevisiae deletion strains, locus YMR231W, strain pep5, active compounds read low 0.964 | S. cerevisiae deletion strains, locus YMR263W, strain SAP30, active compounds read low 1.01 | S. cerevisiae deletion strains, locus YMR307W, strain GAS1, active compounds read low 1.03 | S. cerevisiae deletion strains, locus YNL067W, strain RPL9B, active compounds read low 1.02 | S. cerevisiae deletion strains, locus YNL071W, strain lat1, active compounds read low 0.983 | S. cerevisiae deletion strains, locus YNL128W, strain TEP1, active compounds read low 1.01 | S. cerevisiae deletion strains, locus YNL153C, strain GIM3, active compounds read low 1 | S. cerevisiae deletion strains, locus YNL183C, strain NPR1, active compounds read low 0.98 | S. cerevisiae deletion strains, locus YNL209W, strain ssb2, active compounds read low 0.969 | S. cerevisiae deletion strains, locus YNL233W, strain BNI4, active compounds read low 1 | S. cerevisiae deletion strains, locus YNL248C, strain rpa49, active compounds read low 0.976 | S. cerevisiae deletion strains, locus YNL250W, strain rad50, active compounds read low 1.02 | S. cerevisiae deletion strains, locus YNL271C, strain bni1, active compounds read low 1.02 | S. cerevisiae deletion strains, locus YNL298W, strain CLA4, active compounds read low 1.02 | S. cerevisiae deletion strains, locus YNL307C, strain MCK1, active compounds read low 1.01 | S. cerevisiae deletion strains, locus YNL322C, strain KRE1 (second series), active compounds read low 0.975 | S. cerevisiae deletion strains, locus YNL322C, strain KRE1, active compounds read low 1.01 | S. cerevisiae deletion strains, locus YNR049C, strain mso1, active compounds read low 0.983 | S. cerevisiae deletion strains, locus YNR052C, strain pop2, active compounds read low 1.02 | S. cerevisiae deletion strains, locus YOL006C, strain TOP1, active compounds read low 1.03 | S. cerevisiae deletion strains, locus YOL012C, strain htz1 1.42 | S. cerevisiae deletion strains, locus YOL147C, strain pex11, active compounds read low 1.01 | S. cerevisiae deletion strains, locus YOR001W, strain rrp6, active compounds read low 0.984 | S. cerevisiae deletion strains, locus YOR061W, strain CKA2, active compounds read low 1.01 | S. cerevisiae deletion strains, locus YOR069W, strain VPS5, active compounds read low 1.02 | S. cerevisiae deletion strains, locus YOR070C, strain gyp1, active compounds read low 0.969 | S. cerevisiae deletion strains, locus YOR080W, strain dia2, active compounds read low 0.991 | S. cerevisiae deletion strains, locus YOR083W, strain WHI5, active compounds read low 0.986 | S. cerevisiae deletion strains, locus YOR106W, strain vam3, active compounds read low 0.978 | S. cerevisiae deletion strains, locus YOR136W, strain idh2, active compounds read low 1.01 | S. cerevisiae deletion strains, locus YOR144C, strain elg1, active compounds read low 1.01 | S. cerevisiae deletion strains, locus YOR184W, strain ser1, active compounds read low 1.03 | S. cerevisiae deletion strains, locus YOR231W, strain MKK1, active compounds read low 1.05 | S. cerevisiae deletion strains, locus YOR265W, strain rbl2, active compounds read low 0.975 | S. cerevisiae deletion strains, locus YOR270C, strain vph1, active compounds read low 0.939 | S. cerevisiae deletion strains, locus YOR290C, strain snf2, active compounds read low 0.982 | S. cerevisiae deletion strains, locus YOR316C, strain cot1, active compounds read low 1.02 | S. cerevisiae deletion strains, locus YPL051W, strain arl3, active compounds read low 0.979 | S. cerevisiae deletion strains, locus YPL055C, strain LGE1, active compounds read low 1.02 | S. cerevisiae deletion strains, locus YPL078C, strain atp4, active compounds read low 0.973 | S. cerevisiae deletion strains, locus YPL106C, strain sse1, active compounds read low 0.969 | S. cerevisiae deletion strains, locus YPL240C, strain hsp82, active compounds read low 0.979 | S. cerevisiae deletion strains, locus YPL241C, strain CIN2, active compounds read low 1.01 | S. cerevisiae deletion strains, locus YPL256C, strain CLN2, active compounds read low 1.1 | S. cerevisiae deletion strains, locus YPR119W, strain clb2, active compounds read low 1.01 | S. cerevisiae deletion strains, locus YPR141C, strain kar3, active compounds read low 1.02 | S. cerevisiae deletion strains, locus YPR163C, strain tif3, active compounds read low 1.01 | S. cerevisiae deletion strains, locus YPR167C, strain met16, active compounds read low 1.01 | S. cerevisiae deletion strains, strain wtn01, active compounds read low 1.01 | S. cerevisiae strains, strain wild type, active compounds read low 1.01
